High-throughput results from PubChem.
An excerpt weighted towards active compounds, which were near 2.4% of everything screened.
Cruzain noTriton: blocks cruzain activity in detergent-free assay | P25779 | purified cruzain, Z-FR-AMC fluorescence, no detergent | Potency, µM, without a hit: max response, negative = inhibition, usual class: inhibitors | hit rate 2.3% among 200,000 | AID 1476;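 further: plate controls were enzyme without inhibitor for no effect and buffer without enzyme for full effect; nearly all actives have a fitted effect of over 40% in size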
Target sequence (P25779 123-467 limits assumed): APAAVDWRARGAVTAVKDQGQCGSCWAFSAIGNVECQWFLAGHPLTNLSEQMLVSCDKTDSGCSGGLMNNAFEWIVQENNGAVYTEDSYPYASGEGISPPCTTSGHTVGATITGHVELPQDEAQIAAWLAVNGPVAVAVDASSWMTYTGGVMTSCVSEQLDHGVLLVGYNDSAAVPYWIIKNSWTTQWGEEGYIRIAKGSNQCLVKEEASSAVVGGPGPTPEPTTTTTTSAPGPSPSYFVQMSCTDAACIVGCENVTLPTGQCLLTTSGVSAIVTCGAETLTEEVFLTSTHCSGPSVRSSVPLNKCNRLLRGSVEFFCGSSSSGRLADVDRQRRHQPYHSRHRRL
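Purified cruzain at 1.5 nM, pre-incubated 15 min with compound at room temperature in 100 mM sodium acetate pH 5.5, 5 mM DTT, 0.00005% Triton X-100. Reaction started with 2 uM Z-FR-AMC; AMC fluorescence increase over 60 s gives rate.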
Cruzain Triton: blocks cruzain activity in presence of Triton detergent. purified cruzain, Z-FR-AMC fluorescence, 0.01% Triton. Potency, µM, for inactives: max response, negative = inhibition, hits mostly inhibitors. hit rate 0.43% among 200,000. AID 1478;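 further: plate controls were neutral wells for no effect and buffer without enzyme for full effect; nearly all actives have a fitted effect of over 40% in size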
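Cysteine protease activity tested under reducing, mildly acidic conditions (100 mM sodium acetate pH 5.5, 5 mM DTT) plus 0.01% Triton X-100. Cruzain 1.5 nM; substrate Z-FR-AMC 2 uM; 15 min compound preincubation at room temperature.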
Papain inh: blocks papain protease activity, flagging nonselective cruzain hits | shares compounds with Cruzain Triton | purified papain, Z-FR-AMC fluorescence cleavage | Potency, µM, inactives show max response, negative = inhibition, actives largely listed as inhibitors | hit rate 41% among 410 | AID 2161;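 further: 0% = no-compound wells and -100% = no-enzyme wells; nearly all actives have a fitted effect of over 35% in size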
Starred values were filed as active, the others as inactive; ? = inconclusive; / = not tested or not shown. The call rests on the fitted dose curve; in most records, active means well fitted curve in the direction sought with a large enough effect; inconclusive means small, poorly fitted or top-dose-only effect, or another doubt; inactive means no such curve, though single readings can be large; an effect the other way counts as inactive or inconclusive. Potency means the concentration at half of the fitted maximal effect.

SMILES	Cruzain noTriton	Cruzain Triton	Papain inh
CCOC(=O)c1c(NC(=O)CSc2nc3ccccc3s2)sc(C(C)=O)c1C	-24.7%	-1.6%	/
Cc1ccc(C(=O)NCc2ccc3c(c2)OCO3)cc1S(=O)(=O)N1CCOCC1	9.5%	-2.6%	/
CCC(C(=O)NC1CCCCC1)n1c(SCc2cccc(F)c2)nc2ccncc21 (configuration not stated)	?	12.6µM*	-14.0%
COC(=O)CN1C(=O)CSc2ccc(S(=O)(=O)Nc3cccc(Cl)c3C)cc21	-0.1%	-7.4%	/
CCOc1nc(C#N)nc(N2CCOCC2)n1	/	/	3.98µM*
Cc1ccccc1C(=O)Nc1nnc(S(=O)(=O)N2CCc3ccccc32)s1	21.6%	1.4%	/
Cc1cccc(C(=O)Nc2cccc(C(=O)OCc3cc(=O)n4nc(C5CC5)sc4n3)c2)c1	-6.0%	-0.6%	/
O=C(NCc1ccc2c(c1)OCO2)c1ccc2c(c1)N(Cc1c(F)cccc1Cl)C(=O)c1ccccc1S2	10µM*	-1.9%	-2.6%
CCc1ccccc1NC(=O)N(C)CCc1c(C)nn(C)c1C	0.3%	7.2%	/
NC(=O)CSc1nc2ccccc2n1Cc1ccccc1	-3.4%	-3.7%	/
CC1=NN(c2ccccc2)C(=O)/C1=C\c1c(C)[nH]n(-c2ccccc2)c1=O	1.7%	0.9%	/
Cc1cc(C)cc(N(CC(=O)NCCc2ccc(Cl)cc2)S(=O)(=O)c2c(C)noc2C)c1	-0.8%	-2.9%	/
CC(C)(C)c1ccc(CN2N=Nc3ccccc3S2(=O)=O)cc1	?	-11.8%	/
CC(C)(C)NC(=O)Cc1ccc(S(=O)(=O)N2CCCC2)s1	-4.0%	-5.7%	/
Cc1ccc(O/C=C2/Nn3c(nnc3-c3cc(-c4ccccc4)n[nH]3)S2)cc1	/	/	9.1%
COC(=O)c1sccc1S(=O)(=O)N(CC(=O)NCc1ccccc1)c1ccc(C)c(C)c1	-6.1%	-3.6%	/
COc1ccc(C(=O)c2sc3nc(-c4ccccc4)ccc3c2N)cc1	?	-4.3%	/
O=C(N[C@@H](Cc1ccccc1)C(=O)CCl)OCc1ccccc1	0.316µM*	0.159µM*	5.01µM*
COc1ccc(CNc2n[nH]c(-c3ccco3)n2)cc1OC	-12.7%	-1.6%	/
COc1cc(Cl)c(C)cc1Nc1c2c(nc3ccccc13)CCC2	-23.2%	-12.7%	/
Cc1[nH]c2ccccc2c1/C=N/Nc1ccc(F)cc1F	?	-0.7%	/
Cc1ccc(S(=O)(=O)CCC(=O)OCc2ccc(Cl)cc2)cc1	4.6%	-2.7%	/
NC(=S)N/N=C/c1ccc(-c2ccc(Cl)c(Cl)c2)o1	0.631µM*	0.631µM*	6.31µM*
CCOC(=O)c1sc(NC(=O)CSc2nc3c(c(=O)n2-c2ccc(C)cc2)SCC3)c(C(=O)OCC)c1C	6.31µM*	-8.0%	/
COC(=O)/C(=C/c1ccco1)NC(=O)c1ccccc1	6.7%	-10.5%	/
SMILES	Cruzain noTriton	Cruzain Triton	Papain inh
COc1ccc(NC(=O)/C(C#N)=C/c2cc(C)n(-c3ccc(F)cc3)c2C)cc1	-15.1%	0.2%	/
CC(C)(C)OC(=O)N[C@@H](Cc1ccccc1)c1nnc(S(=O)(=O)Cc2ccccc2)o1	31.6µM*	15.8µM*	/
COc1cc(/C=N/N=C(/N)c2nonc2N)cc(Br)c1OCc1cccc(C)c1	-12.5%	3.6%	/
CCc1ccc2nc(N(Cc3cccnc3)C(=O)Cc3ccccc3)sc2c1	19.8%	-5.9%	/
COc1cc(OC)c(-c2nn3c(-c4n[nH]c5c4CCC5)nnc3s2)cc1OC	/	/	1.7%
CCC(Oc1ccccc1)C(=O)Nc1nnc(S(=O)(=O)N(CC)CC)s1 (configuration not stated)	3.9%	-2.8%	/
Cc1c(Cl)ccc2sc(NC(=O)CN3C(=O)c4ccccc4C3=O)nc12	10µM*	-0.1%	/
CN(C)c1nc(C#N)nc(N2CCOCC2)n1	3.16µM*	3.98µM*	2.24µM*
CCOc1ccccc1NC(=O)CC1Nc2ccccc2NC1=O (configuration not stated)	?	-9.3%	/
CCn1c(CN2CCN(c3cccc(Cl)c3)CC2)nc2c1c(=O)[nH]c(=O)n2C	21.0%	-6.3%	/
CC1CCCN(c2ccc(C(=O)OCC(=O)N3c4ccccc4Sc4ccccc43)cc2[N+](=O)[O-])C1 (configuration not stated)	3.98µM*	-3.5%	10.0%
Cc1ccc(NC(=O)C2CCN(C(=O)c3cnn(-c4ccccc4)c3-n3cccc3)CC2)cc1	?	-3.8%	/
COc1cc(OC)c(-c2nn3c(-c4cc(C)[nH]n4)nnc3s2)cc1OC	/	/	-63.0%
NC(=O)C(OC(=O)CNC(=O)C1CCCCC1)c1ccccc1 (configuration not stated)	/	/	12.6µM*
CCCCOC(=O)c1ccc(NC(=O)c2cc(-c3cccs3)on2)cc1	1.7%	-0.7%	/
Cc1cc(-c2nnc3sc(-c4ccc(Cl)cc4Cl)nn23)n[nH]1	-10.8%	8.2%	/
Cc1ccc(NC(=O)/C=C/c2ccc3c(c2)OCO3)cc1S(=O)(=O)N1CCOCC1	20µM*	12.6µM*	-11.4%
CCOC(=O)N1CCc2c(sc3c2c(=O)n(-c2ccc(CC)cc2)c(=O)n3CC(=O)Nc2ccc(C)cc2)C1	14.1%	-2.3%	/
CC(C)C[C@H](N)c1nnc(S(=O)(=O)Cc2cccc(F)c2)o1	12.6µM*	11.2µM*	6.3%
COc1ccc(/C=N/NC(=O)c2[nH]c3ccc(Br)cc3c2-c2ccccc2)cc1	?	1.1%	/
